Source: the supplement of paper PMC10681739

Molecular target: T1, ETS1 (UniProt P14921)
T1 sequence: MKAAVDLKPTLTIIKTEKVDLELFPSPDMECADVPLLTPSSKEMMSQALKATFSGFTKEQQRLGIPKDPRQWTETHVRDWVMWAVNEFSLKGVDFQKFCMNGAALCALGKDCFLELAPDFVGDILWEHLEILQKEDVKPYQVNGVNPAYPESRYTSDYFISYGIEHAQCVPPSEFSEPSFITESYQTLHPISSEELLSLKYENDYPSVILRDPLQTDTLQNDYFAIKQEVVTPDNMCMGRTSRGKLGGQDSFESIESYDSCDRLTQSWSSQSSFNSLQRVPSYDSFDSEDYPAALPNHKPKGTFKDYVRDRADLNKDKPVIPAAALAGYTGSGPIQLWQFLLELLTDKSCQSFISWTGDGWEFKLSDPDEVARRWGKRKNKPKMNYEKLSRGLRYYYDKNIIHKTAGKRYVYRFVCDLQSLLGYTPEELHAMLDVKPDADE
Test: ETS1 binding intensity (PBM fluorescence), ETS1 alone (arbitrary fluorescence units); higher = stronger binding
Details: ETS1 concentration 1 nM; RUNX1 concentration 0 nM

How did the ETS1 binding intensity turn out when GCTAGACAGGAAACAGTGAGCTTCTGTGGGCAGGAG was run?
The ETS1 binding intensity was 2770.

For CTGAAACAGGAAGCTGAGGGTGCGGTTGGGGGAGGA, which ETS1 binding intensity is on record?
Its ETS1 binding intensity is 2210.

How did the ETS1 binding intensity turn out when CGGTCAGGTCGCAGGAAACCACAGCGGCAGCGCGGC was run?
Its ETS1 binding intensity is 732.

For ACCAGCAACGGAAATCAGATCTCTTGTGGTTATTAT, which ETS1 binding intensity is on record?
Its ETS1 binding intensity is 1480.

Which ETS1 binding intensity does the source give for AGTCCTGCCCACTTCCTGCCGCAAGAGAAATCCACT here?
The ETS1 binding intensity was 1930.

Which ETS1 binding intensity does the source give for CGTCTAATTGCAGGAAGTGGTTTGAAATGTTAATCT here?
Its ETS1 binding intensity is 4180.

Which ETS1 binding intensity does the source give for AACCAAACAGCCACAGGAAGTGGTTTCTGTGATTCA here?
Its ETS1 binding intensity is 7840.

For CCCACTGCGCCAGGATGTGGTCAGGTCGGTGACGTT, which ETS1 binding intensity is on record?
The ETS1 binding intensity was 1560.

Which ETS1 binding intensity does the source give for TGGGGGATGGCAGCAGGATGTGGTTATCTCAGAAAG here?
The ETS1 binding intensity was 3330.

For AGATTTTGTCTTCCTGTTGTGGCAACATCTGTAGAA, which ETS1 binding intensity is on record?
The ETS1 binding intensity was 521.

Which ETS1 binding intensity does the source give for TTTATCATGAATGCAGGATGTGGGCAGACTCACAGC here?
Its ETS1 binding intensity is 2590.

Which ETS1 binding intensity does the source give for AGCTTGCCGGAAGCTGGTTGTTCGCTGCGGCGACCA here?
The ETS1 binding intensity was 4100.

How did the ETS1 binding intensity turn out when GCGCAAAGCCGGAAGGAGGGGTTTGCGGCTGGGGAG was run?
The ETS1 binding intensity was 1730.

GAGTGGGCGGAAATCCGTGCCTGGCAGACCACAAAG was tested. Which ETS1 binding intensity did it give?
Its ETS1 binding intensity is 1320.

With AGTTACAGTAAAGGATGTGGTGAAACAGATGTTTAT as the sequence, how does the ETS1 binding intensity read?
The ETS1 binding intensity was 847.

How did the ETS1 binding intensity turn out when CTCCACCGGATGCAGCAATGAAGGCCGCAGGAATGG was run?
The ETS1 binding intensity was 3160.

For GGTTCGCGGCTTCCGGGACATTTGTACCGCAGGGGG, which ETS1 binding intensity is on record?
Its ETS1 binding intensity is 960.

For TCCAGCTCCACAGGATGTGGTGAGTGAAGCAGCAAG, which ETS1 binding intensity is on record?
Its ETS1 binding intensity is 2590.

AACCATTACAGGATGTGAGATTCAAACCACTAACAG was tested. Which ETS1 binding intensity did it give?
The ETS1 binding intensity was 2270.

With TACACTCCCACATCCGCTGCGGCGCAACTCACAACA as the sequence, how does the ETS1 binding intensity read?
The ETS1 binding intensity was 969.

With CTCATTGACAGGAAGTCTAACCACAGGCTTAGGCCC as the sequence, how does the ETS1 binding intensity read?
The ETS1 binding intensity was 3730.
